In the library only some 4.7% were active in any assay of this set; here they are far more common.
SKKanGAS inh: inhibitors of SKKanGAS S. pyogenes growth in kanamycin (SK-promoter or general growth effect). BacTiter-Glo, 6 h. inhibition, % at 7.5 µM. hit rate 1.3% among 300,000;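 active = mean replicate score, as percent of positive control median, at least 50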;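 also: strain carries kanamycin resistance gene driven by streptokinase promoter and grows in 40 µg/ml kanamycin; loss of luminescence reflects streptokinase promoter inhibition or plain growth inhibition; 0% = median of DMSO wells and 100% = positive control at its reference dose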
tim23-1 inh: growth inhibitors of tim23-1 mutant yeast; S. cerevisiae tim23-1 growth, BacTiter-Glo luminescence, 24 h; AID 463212; hit rate 1.3% among 330,000; inhibition, % at 20 µM;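 active = growth inhibition of the mutant yeast at or above 50%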;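 also: temperature-sensitive mutant grown at 25 °C; plate controls were DMSO-treated mutant yeast for no effect and medium wells lacking yeast for full effect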
TIM10 inh: growth inhibitors of TIM10 yeast strain | S. cerevisiae TIM10 strain growth, BacTiter-Glo luminescence, 24 h | inhibition, % at 10 µM | hit rate 1.4% among 330,000 | AID 463195;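 active = inhibition of 40% or more at the single tested concentration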;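 also: wild-type TIM10 isogenic control strain grown at permissive 25 °C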
PfHsp90 set2: growth inhibition of yeast expressing Plasmodium Hsp90. S. cerevisiae expressing PfHsp90, BacTiter-Glo ATP, 48 h; yeast lacking PDR1 and PDR3 efflux regulators. inhibition, % at 9.4 µM. hit rate 0.32% among 310,000;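 active = every replicate shows inhibition above about 80%, whatever the replicate mean, limit read from the data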;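 also: 0% = DMSO neutral controls and 100% = 20 µM radicicol positive controls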
tim10-1 inh: growth inhibitors of tim10-1 mutant yeast; S. cerevisiae tim10-1 ts strain growth, BacTiter-Glo, 24 h; inhibition, % at 20 µM; hit rate 2.2% among 330,000;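 active = inhibition of at least 40%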;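 also: mutant grown at 25 °C; 0% = DMSO wells with yeast and 100% = wells holding no yeast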
EBI2 block: antagonists of human EBI2 receptor; P32249; EBI2 beta-arrestin recruitment, luminescence, 7a,25-OHC stimulated; inhibition, % at 5 µM; hit rate 0.81% among 360,000; AID 651636; in the data active = inhibition above about 38%;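 also: enzyme fragment complementation signal reports receptor beta-arrestin coupling in cells; 0% = agonist plus DMSO wells and 100% = wells without agonist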
Target sequence (P32249 whole entry, looked up, the tested form may be a part): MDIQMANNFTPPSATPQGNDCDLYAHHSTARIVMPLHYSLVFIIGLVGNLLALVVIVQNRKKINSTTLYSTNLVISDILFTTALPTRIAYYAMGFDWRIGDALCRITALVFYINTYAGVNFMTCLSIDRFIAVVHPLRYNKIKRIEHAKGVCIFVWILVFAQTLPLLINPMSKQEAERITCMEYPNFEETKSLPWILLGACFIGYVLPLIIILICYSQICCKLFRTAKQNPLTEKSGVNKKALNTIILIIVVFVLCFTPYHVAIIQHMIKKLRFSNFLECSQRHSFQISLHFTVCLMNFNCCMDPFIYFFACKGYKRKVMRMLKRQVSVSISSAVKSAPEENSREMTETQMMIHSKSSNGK
An asterisk follows results filed as active; i = inactive; . = not tested or not shown.

SMILES	SKKanGAS inh	tim23-1 inh	TIM10 inh	PfHsp90 set2	tim10-1 inh	EBI2 block
CCc1sc(C(=O)Nc2nc(-c3ccccn3)cs2)cc1C	.	25.4	12.3	106.8*	10.0	5.6
CCCCc1nc2sc3c(=O)n(N)cnc3c2c2c1CCC2	-0.9	0.9	2.6	.	15.2	10.9
CC(=O)c1ccc(NC(=O)C(C)Sc2nnc(C3CC3)n2C2CC2)cc1 (stereo not drawn)	.	25.5	5.6	3.7	6.9	1.1
Cc1ccc(NC(=O)CN(C)Cc2nc3c(Br)cc(Br)cc3c(=O)[nH]2)cc1	60.5*	-32.3	25.2	-14.4	21.4	-5.2
O=C(CCCN1C(=O)/C(=C/c2ccccc2Cl)SC1=S)NNC(=O)c1ccc(Cl)cc1	-11.7	-21.7	-9.8	-41.5	-10.5	60.3*
CCOc1ccc(/C=C2/Sc3ccc(C(=O)N4CCOCC4)cc3N(C)C2=O)cc1OC	68.1*	8.9	-2.1	-6.0	17.3	10.7
O=[N+]([O-])c1ccc(O)c(/C=N/Nc2nc3ccccc3[nH]2)c1	70.5*	7.1	13.3	19.6	9.5	7.2
CCc1ccc(Nc2ncc3c(n2)CC(C)(C)CC3=O)cc1	-9.4	10.4	-11.5	-7.2	10.9	12.4
COc1ccc(CNCc2cc3c(C(C)(C)C)nn(-c4ccccc4)c3[nH]c2=O)cc1	-6.4	18.1	16.4	36.9	27.2	4.5
CCOC(=O)c1sc(NC(=S)NC(=O)C2CCCC2)cc1C	-25.7	16.7	20.0	31.4	11.1	-3.6
COc1ccc(S(=O)(=O)Nc2ccc3c(c2)C(=O)N([C@H](C)CO)C[C@H](C)[C@@H](CN(C)S(=O)(=O)c2cn(C)cn2)OCCCC[C@H](C)O3)cc1	.	.	.	.	.	-15.1
Cc1ccc(C)c(Oc2ncnc(N)c2[N+](=O)[O-])c1	-15.7	28.6	21.7	-8.4	17.6	-10.0
CC(C)CN(C(=O)CN(C)C(=O)c1ccco1)c1c(N)n(CC(C)C)c(=O)[nH]c1=O	-4.7	-15.6	-12.1	5.7	-15.7	-4.3
C=CCn1c(SCC(=O)Nc2ccc(F)cc2)nnc1-c1cnccn1	-2.9	-0.4	-10.9	-45.0	-8.9	1.0
CCN(CC)c1ccc(/C=N/NC(=O)CNC(=O)C2COc3ccccc3O2)c(O)c1 (stereo not drawn)	58.5*	39.7	-13.8	.	6.0	4.1
C=C1C(=O)[C@]23C[C@H]1CCC2[C@@]1(C)C(C[C@@H]3O)[C@](C)(C(=O)OC)CC[C@@H]1OC(C)=O (stereo partly drawn)	.	.	.	.	.	80.5*
C/C(N)=C(/C#N)C(=O)CSc1nc2scc(-c3ccccc3)c2c(=O)n1C	61.9*	1.6	23.9	3.3	13.8	5.7
COC(=O)N/N=C/c1ccc(Oc2ccccc2)cc1	-8.2	-0.1	-25.1	2.5	-33.2	0.9
COc1cc(/C=C2\SC(=Nc3cccnc3)NC2=O)cc(OC)c1OC	49.7*	2.7	-13.1	.	7.7	12.5
Cc1ccc(S(=O)(=O)NC2c3cccc4cccc(c34)C2Sc2nc(C)cc(C)n2)cc1 (stereo not drawn)	11.2	30.1	11.3	-20.0	33.3	0.4
F[B-](F)(F)c1cc2cc(Br)ccc2s1	.	.	.	116.9*	.	10.5
CC(/C=C/c1ccco1)=N\NC(=O)c1cc(Cl)ccc1O	69.8*	3.6	2.6	-9.3	9.8	5.2
O=c1cc(N2CCCCC2)c(-c2ccccc2)nn1Cc1ccc(Cl)cc1	94.2*	40.3	9.5	2.1	20.0	28.2
O=C(NC1CCCCC1)C(C1CC1)n1c(=O)c(-c2cc3ccccc3[nH]2)nc2ccccc21 (stereo not drawn)	.	.	.	.	.	13.4
Cc1ccc(NS(=O)(=O)c2ccc(Cl)c(NC(=S)NC(=O)C3CCCCC3)c2)cc1Cl	84.0*	16.6	4.6	-1.9	4.0	-31.6
SMILES	SKKanGAS inh	tim23-1 inh	TIM10 inh	PfHsp90 set2	tim10-1 inh	EBI2 block
Cc1ccc(NC(=O)C2CCN(C(=O)c3ccco3)CC2)cc1C	-4.9	5.9	10.2	4.7	-8.0	-4.7
CC1=CC(=O)C(C(C)C)=C/C1=N/OS(=O)(=O)c1ccccc1	10.6	48.5	25.1	110.1*	-140.0	-44.1
COc1ccc(C(O)c2nc3ccccc3n2C(C)C)cc1 (stereo not drawn)	2.0	6.5	-1.9	5.0	12.8	-8.0
CC1C(=O)C(C)C(c2cc(Cl)ccc2O)NC1c1cc(Cl)ccc1O (stereo not drawn)	74.1*	36.5	-4.7	12.9	27.5	22.7
O=C(NC(=S)NNC(=O)c1cc2ccccc2cc1O)c1ccco1	98.0*	-17.9	17.9	.	7.5	12.3
CC(C)(C)c1ccc(C(=O)N2CCC(C(=O)c3ccccc3)CC2)cc1	4.2	39.6	21.8	-6.8	35.4	11.8
CCOc1ccc(C(=O)CN2CCN(S(=O)(=O)c3ccc(Br)cc3)CC2)cc1	1.0	23.2	12.8	.	17.0	10.1
CC1(C)c2ccccc2-n2c1cc1oc(=O)cc(O)c1c2=O	96.1*	34.8	33.1	30.8	-17.9	-3.7
COc1ccc(NC(=O)C(=O)c2cn(CC(=O)N3CCCC3)c3ccccc23)c(OC)c1	2.2	-17.3	-18.4	-2.7	-9.9	-0.9
Cc1ccc(Cn2c(C(CO)Nc3nc(-c4ccc(F)cc4)cs3)nc3ccccc32)cc1 (stereo not drawn)	80.4*	9.0	18.8	-5.8	27.8	8.2
COc1ccc(/C=C2\Sc3ccc(C(=O)N4CCCC4)cc3N(C)C2=O)cc1OC	99.8*	16.0	-1.6	-50.1	19.7	-5.1
O=c1[nH]c2ccc(Cl)cc2c(-c2ccccc2)c1N1CCN(c2ccccn2)CC1	83.8*	42.3	14.2	-47.7	4.6	14.7
Cc1cc(C)c(S(=O)(=O)N2CCOC2CNC(=O)C(=O)NCCN(C)C)c(C)c1 (stereo not drawn)	3.6	-10.8	-3.7	8.9	-9.5	-6.2
CC1=Nc2ccccc2/C1=C\c1nc(-c2ccc(C(F)(F)F)cc2)oc1O	12.4	12.7	11.5	-17.2	22.1	13.0
CCOC(=O)c1ccc(NC(=O)c2nc[nH]c2C(=O)N[C@@H](Cc2ccccc2)C(=O)OC(C)(C)C)cc1	55.9*	24.7	11.8	-18.3	1.5	-17.2
Cc1ccc2c(c1)C(=O)CC1(CCC(C(C)(C)C)CC1)O2 (stereo not drawn)	68.3*	15.1	-4.7	-16.4	9.2	-3.6
COc1ccc(C(=O)NC(=S)NNC(=O)c2ccccc2C)cc1	101.2*	30.9	3.2	-1.1	-7.9	2.5
CCC(C)Sc1cc(-c2nc3ccccn3c2NC2CCCCC2)ccc1OC (stereo not drawn)	86.7*	2.9	1.6	14.4	39.8	5.3
O=[N+]([O-])c1cc(Cl)cc(/C=N/NC(=S)Nc2ccc(S(=O)(=O)N3CCOCC3)cc2)c1O	93.8*	17.0	6.2	22.4	26.2	10.4
O=C(O)CCCn1c(O)c(C=C2N=c3ccccc3=N2)sc1=S	5.0	5.6	-14.1	-32.2	7.6	-2.5
COc1ccc(-n2ncc3c2CC(C)(C)CC3NC(=O)c2cn[nH]c2)cc1 (stereo not drawn)	-2.8	12.7	2.2	6.5	10.3	-13.5
O=C(COC(=O)/C=C/c1ccccc1F)Nc1nnc(-c2ccccc2)o1	67.6*	4.4	-6.8	.	-4.4	-6.9
Cc1cccc(C(=O)NC2CCN(CC(=O)Nc3ccccc3Cl)CC2)c1	2.3	10.4	-1.8	2.3	4.3	-5.0
CCCCCCc1cc2cc(S(=O)(=O)c3ccc(Cl)cc3)c(=O)oc2cc1O	6.2	8.6	13.5	102.3*	6.7	-12.1
COc1ccc2nc(NC(=O)c3ccc(NS(=O)(=O)c4cccs4)cc3)sc2c1	63.4*	3.0	11.4	7.6	7.7	4.3
COc1ccc(C(CNC(=O)c2cncc(Br)c2)N(C)C)cc1 (stereo not drawn)	-2.4	6.0	6.4	13.7	1.6	-16.9
CN(Cc1ccc(OC(F)F)cc1)Cc1nc2c(Br)cc(Br)cc2c(=O)[nH]1	61.6*	10.0	33.8	-4.5	18.8	-7.8
COc1ccccc1NC(=S)N(Cc1ccccn1)Cc1ccccc1Cl	11.6	29.8	31.2	10.6	39.5	-17.4
CC(C)(C)OC(=O)C[C@@H]1C/C=C\C[C@H](CC(=O)N(CCO)Cc2ccccc2)C(=O)NCCOC1=O	.	-3.8	2.5	1.7	-8.4	-13.2
